Out of some 2,400 compounds screened, about 95 (4%) were called active.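 How the source made its calls: active means mean of duplicate membrane potential ratios lying over 3 SD above or below the buffer control mean, so actives fall on both sides; inactive means the rest.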 Only a sample is shown.

The experiment is described as follows: membrane potential effects in parental HEK293, counter-screen for CHT inhibitor project, cell-based, membrane potential dye (AID 493222).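 Further: parental cells lack the transporter so any hit is non-specific.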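 On membrane potential ratio readout (active if shifted either direction beyond buffer ±3SD; no single direction): ratio is peak minus trough fluorescence over baseline after EC90 choline challenge.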 As to conditions: choline response, at 10 µM; active = decrease or increase beyond buffer ±3SD.
As to `Cc1cc(OC(C)C(=O)Nc2ccc(S(=O)(=O)Nc3onc(C)c3C)cc2)cc(C)c1Cl` (configuration not stated), the membrane potential ratio readout (active if shifted either direction beyond buffer ±3SD; no single direction) entry was “inactive”. To `CC(C)(C)NC(=O)NC(=O)CN1CCC(Cc2ccccc2)CC1` belongs “inactive”. To `Cc1cccnc1NC(=O)c1cccc(S(=O)(=O)N2CCN(c3ccc(F)cc3)CC2)c1` belongs “inactive”; to `C/C(=N\NC(N)=S)c1cccnc1`, “inactive”; to `Nc1cc(N2CCCCCC2)c2nonc2c1[N+](=O)[O-]`, “inactive”. To `CC1CCN(C(=O)CN(c2ccc(Oc3ccccc3)cc2)S(C)(=O)=O)CC1` belongs “inactive”.

As for `Cc1ccc(C(=O)N/C(=C/C=C/c2ccccc2)C(=O)NCc2ccco2)cc1`, the membrane potential ratio readout (active if shifted either direction beyond buffer ±3SD; no single direction) entry was “inactive”.

`Cc1ccccc1-n1c(C)cc(/C=N/NC(=O)c2ccc(CN3CCOCC3)cc2)c1C`: the membrane potential ratio readout (active if shifted either direction beyond buffer ±3SD; no single direction) result was “inactive”. With `Cn1c2ccccc2c(=O)c2c(O)cccc21`, the membrane potential ratio readout (active if shifted either direction beyond buffer ±3SD; no single direction) result was “inactive”. To `CC(C)(C)C(=O)/C(C#N)=C/c1ccc(O)cc1` belongs “inactive”. The value for `COc1ccc(C(=O)NC(=S)NNC(=O)CCc2ccccc2)cc1` was “inactive”. Consider `COc1ccc(C(=O)NC(Cc2ccc(OC(=O)c3ccc(OC)cc3)cc2)C(=O)O)cc1` (configuration not stated), for which the membrane potential ratio readout (active if shifted either direction beyond buffer ±3SD; no single direction) entry was “inactive”. On to `CCOCCCN(C)C1CCN(C(=O)c2oc3ccccc3c2NC(=O)COc2cccc(C)c2)CC1`, for which the membrane potential ratio readout (active if shifted either direction beyond buffer ±3SD; no single direction) was 3.33 (active).

On to `COc1ccc2c(c1)OC(O)(C(F)(F)C(F)F)CC2=O` (configuration not stated), for which the membrane potential ratio readout (active if shifted either direction beyond buffer ±3SD; no single direction) entry was “inactive”.

Turning to `CCC(=O)Nc1nnc(S(=O)(=O)N(CC(C)C)c2ccccc2)s1`, the membrane potential ratio readout (active if shifted either direction beyond buffer ±3SD; no single direction) result is “inactive”.

For the compound `OC1CN=C2Sc3ccccc3N2C1` (configuration not stated), the membrane potential ratio readout (active if shifted either direction beyond buffer ±3SD; no single direction) entry is “inactive”.

Turning to `FC(F)(F)c1cccc(NC(=S)Nc2cccc(Cl)c2)c1`, the membrane potential ratio readout (active if shifted either direction beyond buffer ±3SD; no single direction) entry is “inactive”. Regarding `Cc1[nH]c2ccccc2c1C(=O)CN1CCCC(C)C1` (configuration not stated), the membrane potential ratio readout (active if shifted either direction beyond buffer ±3SD; no single direction) result was “inactive”. To `COc1ccc(OCC(=O)OCCN(C)C)cc1` belongs “inactive”; to `C/C(=N\N=C(N)N)c1ccc(Cl)cc1`, “inactive”. For the compound `Cc1cccc(C)c1NC(=O)c1ccc(CN2CCc3ccccc3C2)cc1`, the membrane potential ratio readout (active if shifted either direction beyond buffer ±3SD; no single direction) result was “inactive”. In the case of `CCN(CC)CCC(c1ccc2c(c1)OCO2)c1c(OC)cc(OC)c2c(-c3ccccc3)cc(=O)oc12` (configuration not stated), the membrane potential ratio readout (active if shifted either direction beyond buffer ±3SD; no single direction) result is “inactive”.

For `O=C(Nc1ccc(F)c(Cl)c1)C1CCN(S(=O)(=O)c2cccnc2)CC1`, the membrane potential ratio readout (active if shifted either direction beyond buffer ±3SD; no single direction) result was “inactive”.

As to `Cc1ccccc1-n1nnc2c(=O)oc3ccccc3c21`, the membrane potential ratio readout (active if shifted either direction beyond buffer ±3SD; no single direction) result is “inactive”. The value for `O=C(Nc1ccn(Cc2ccccc2)n1)c1n[nH]c([N+](=O)[O-])c1Cl` was “inactive”; that for `O=C(c1cccs1)C1C(c2ccc(Br)cc2)NC(=S)NC1(O)C(F)(F)F` (configuration not stated) was “inactive”.

`CCOC(=O)C1(CCOC)CCN(Cc2ccc(C(=O)OC)cc2)CC1`: the membrane potential ratio readout (active if shifted either direction beyond buffer ±3SD; no single direction) result is “inactive”. Consider `COc1ccc(C(=O)NC(C)c2nccs2)cc1OC1CCN(C(C)C)CC1` (configuration not stated), for which the membrane potential ratio readout (active if shifted either direction beyond buffer ±3SD; no single direction) entry is “inactive”. To `CCN(CC)Cc1c(C(=O)N/N=C/c2cccc(OCc3ccc(F)cc3)c2)nnn1-c1nonc1N` belongs “inactive”; to `O=C(NCCCn1ccnc1)C(=O)c1cn(CC(=O)N2CCCCCC2)c2ccccc12`, “inactive”; to `Cc1ccc(NNC(=O)c2cccs2)cc1Cl`, “inactive”. To `CCOC(=O)N1CCN(C(=O)C2CCN(c3ncnc4c3sc3cccc(F)c34)CC2)CC1` belongs “inactive”; to `CN(C)c1ccc(Nc2c3c4c(cccc4n(C)c2=O)C(=O)c2ccccc2-3)cc1`, “inactive”. `COC(=O)c1ccccc1NC(=O)Cn1nc(C(F)(F)F)c2c1CCC2`: the membrane potential ratio readout (active if shifted either direction beyond buffer ±3SD; no single direction) entry is “inactive”. For the compound `Cc1ccc(S(=O)(=O)/N=C(/NC(=S)Nc2c(C)n(C)n(-c3ccccc3)c2=O)c2ccccc2)cc1`, the membrane potential ratio readout (active if shifted either direction beyond buffer ±3SD; no single direction) entry is “inactive”. With `CC(Oc1ccc2ccccc2c1)C(=O)NNC(=S)NC(=O)c1ccco1` (configuration not stated), the membrane potential ratio readout (active if shifted either direction beyond buffer ±3SD; no single direction) result was “inactive”. In the case of `CCCCn1c(SCC(=O)NCC2CCCO2)nc2ccc(N3CCOCC3)cc2c1=O` (configuration not stated), the membrane potential ratio readout (active if shifted either direction beyond buffer ±3SD; no single direction) entry is “inactive”. The value for `CN(CCC#N)c1ncnc2scc(-c3ccccc3)c12` was “inactive”; that for `COc1ccc(NC(=O)c2sc(N)nc2-c2ccccc2)cc1` was “inactive”. On to `Cc1cc(NS(=O)(=O)c2ccc(NC(=O)C(C)Oc3cccc(C)c3C)cc2)nc(C)n1` (configuration not stated), for which the membrane potential ratio readout (active if shifted either direction beyond buffer ±3SD; no single direction) entry was “inactive”. To `CCCCCn1c(=O)[nH]c2cc(C(=O)NCCCN3CCCCC3C)ccc2c1=O` (configuration not stated) belongs “inactive”. For the compound `CCS(=O)(=O)C1=NSC2=NC(=O)/C(=C\c3ccc(OS(=O)(=O)c4ccccc4)cc3)C(=N)N21`, the membrane potential ratio readout (active if shifted either direction beyond buffer ±3SD; no single direction) result is “inactive”. The value for `COc1cccc(-c2nn(-c3ccccc3)cc2/C=C(\C#N)C(=O)NCCCn2ccnc2)c1` was “inactive”. On to `O=S(=O)(Nc1ccc(Cl)cn1)c1cnc(Cl)c(Br)c1`, for which the membrane potential ratio readout (active if shifted either direction beyond buffer ±3SD; no single direction) result was “inactive”.

Regarding `CN(Cc1ccccc1)CC(O)COc1ccc(CNCc2cc3ccccc3s2)cc1` (configuration not stated), the membrane potential ratio readout (active if shifted either direction beyond buffer ±3SD; no single direction) entry was “inactive”. Regarding `CCC(C)c1ccc(NC(=S)NCc2ccccn2)cc1` (configuration not stated), the membrane potential ratio readout (active if shifted either direction beyond buffer ±3SD; no single direction) result was “inactive”.

Take `CCOc1ccccc1Nc1ccc2nonc2c1[N+](=O)[O-]`: the membrane potential ratio readout (active if shifted either direction beyond buffer ±3SD; no single direction) result was “inactive”. To `Cc1oc2c(F)c(F)c(F)c(F)c2c1S(=O)(=O)Nc1cccc(C(F)(F)F)c1` belongs “inactive”; to `Cc1cccc(-c2nc3ccc(C(=O)NCCN4CCN(C)CC4)cc3nc2-c2cccc(C)c2)c1`, “inactive”; to `CCc1nc(C)cn1S(=O)(=O)c1cc([N+](=O)[O-])ccc1Cl`, 2.6 (active). The value for `O=C(Cn1nc(C(F)(F)F)c2c1CCC2)NCc1ccc(F)cc1` was “inactive”; that for `CCC(Oc1ccccc1C)C(=O)Nc1ccc(S(=O)(=O)Nc2cc(C)on2)cc1` (configuration not stated) was “inactive”; that for `CC1CN(S(=O)(=O)c2ccc(C(=O)NN3CCN(C)CC3)cc2)CC(C)O1` (configuration not stated) was “inactive”. With `O=C(c1c(F)cccc1Cl)N1CCN(S(=O)(=O)c2ccc3c(c2)OCCCO3)CC1`, the membrane potential ratio readout (active if shifted either direction beyond buffer ±3SD; no single direction) result is “inactive”. The value for `C=CCn1c(SCc2ccc(C(=O)NCCO)cc2)nc2ccccc2c1=O` was “inactive”; that for `CCCCOc1ccc(Cl)cc1CSc1nncn1N` was “inactive”. The value for `COc1ccc(S(=O)(=O)N2CCN(C(=O)NC3CCCCC3)CC2)cc1` was “inactive”.

Consider `Oc1c(Cl)cc(Cl)c(Cl)c1Cc1c(O)c(Cl)cc(Cl)c1Cl`, for which the membrane potential ratio readout (active if shifted either direction beyond buffer ±3SD; no single direction) result was “inactive”. The value for `CCNC(=O)CC1C(=O)N(c2ccc(F)cc2)C(=O)N1CCc1sccc1C` (configuration not stated) was “inactive”; that for `O=C(O)CC1=C(Nc2ccccc2)C(=O)N(c2ccccc2)C1c1ccc(Cl)cc1` (configuration not stated) was “inactive”; that for `O=C1c2cccc3cccc(c23)C(=O)N1CCCCCc1n[nH]c(=S)o1` was “inactive”. The value for `CC(C(=O)NC1CCS(=O)(=O)C1)N1C(=O)/C(=C/c2ccc(Cl)cc2)SC1=S` (configuration not stated) was “inactive”.
